Measured values: PubChem BioAssay (EPA / NIEHS)
Active and inactive are the calls of the source. The calls were made as follows: active = hit-call score of the fitted dose curve at least 0.9, where 1 is the maximum; inactive = score below 0.9.

Key:
[1] = read-out: Transforming growth factor beta 1 (TGFb1), TGFB1 (gene 7040); experiment: BSK_KF3CT_TGFb1: BioMAP Diversity Plus: KF3CT Assay for Transforming growth factor beta 1 (TGFb1) Biomarker Activity (AID 2283072); conditions: primary human keratinocytes with fibroblasts; actives raise or lower the signal
Outline: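 Signal changes in either direction, relative to DMSO, define activity here. TGF-b1 is read by ELISA from a human keratinocyte-fibroblast co-culture 24 h post-dose.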

[2] = read-out: C-C motif chemokine 2 (Homo sapiens) (UniProt P13500); experiment: BSK_KF3CT_MCP1: BioMAP Diversity Plus: KF3CT Assay for Monocyte Chemoattractant Protein 1 (MCP1/CCL2) Biomarker Activity (AID 2283073); conditions: primary human keratinocytes with fibroblasts; actives raise or lower the signal
Outline: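 ELISA readout of MCP-1 after 24 h chemical dosing of a human skin primary co-culture of keratinocytes and foreskin fibroblasts. Activity was fitted in both directions against DMSO.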

[3] = read-out: Matrix Metallopeptidase 9 (MMP9), MMP9 (gene 4318); experiment: BSK_KF3CT_MMP9: BioMAP Diversity Plus: KF3CT Assay for Matrix Metallopeptidase 9 (MMP9) Biomarker Activity (AID 2283074); conditions: primary human keratinocytes with fibroblasts; actives raise or lower the signal;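 as to AC50: MMP9 protein level quantified by ELISA in the co-culture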
Outline: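 Human keratinocyte and foreskin fibroblast co-culture exposed to chemicals for 24 h; MMP9 biomarker measured by ELISA, bidirectional fitting relative to DMSO; cytotoxicity tracked by SRB total protein staining in parallel cultures.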

[4] = read-out: urokinase plasminogen activator (uPA), PLAU (gene 5328); experiment: BSK_KF3CT_uPA: BioMAP Diversity Plus: KF3CT Assay for urokinase plasminogen activator (uPA) Biomarker Activity (AID 2283075); conditions: primary human keratinocytes with fibroblasts; actives raise or lower the signal
Outline: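 Primary human keratinocyte/foreskin fibroblast co-culture exposed to chemical; uPA measured by ELISA at 24 h. Bidirectional fit versus DMSO, with parallel SRB total-protein staining for cytotoxicity.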

CD40, CD40 (gene 958) [5] = experiment: BSK_LPS_CD40: BioMAP Diversity Plus: LPS Assay for CD40 Biomarker Activity (AID 2283076); conditions: primary human HUVEC with PBMC; actives raise or lower the signal
Outline: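 Cells were dosed, incubated 24 h, then assayed for CD40 by ELISA. Gain or loss of signal was analysed relative to DMSO controls. The culture paired human umbilical vein endothelium with peripheral blood mononuclear cells.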

[6] = read-out: E-selectin (Homo sapiens) (UniProt P16581); experiment: BSK_LPS_Eselectin: BioMAP Diversity Plus: LPS Assay for Eselectin Biomarker Activity (AID 2283077); conditions: primary human HUVEC with PBMC; actives raise or lower the signal
Outline: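 Primary human vascular co-culture (endothelium plus PBMC) was dosed with chemical, then E-selectin quantified by ELISA at 24 h. Endpoint values derive from bidirectional curve fitting relative to DMSO.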

[7] = read-out: Interleukin-8 (IL8), CXCL8 (gene 3576); experiment: BSK_LPS_IL8: BioMAP Diversity Plus: LPS Assay for Interleukin-8 (IL8) Biomarker Activity (AID 2283078); conditions: primary human HUVEC with PBMC; actives raise or lower the signal
Outline: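 Readout is IL-8 by ELISA, taken 24 h after compounds were added to LPS-stimulated endothelial/PBMC co-cultures. Both increases and decreases relative to DMSO control were scored through bidirectional fitting.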

[8] = BSK_LPS_SRB: Viability Assessment in the BioMAP Diversity Plus: LPS Assay (AID 2283079); conditions: primary human HUVEC with PBMC;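 also: total protein by sulforhodamine B absorbance as a cytotoxicity measure; measured one day after compound addition; fitted in both directions against DMSO so loss or gain of signal counts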
Outline: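 Readout is SRB absorbance at 560 nm (0.1% stain, TCA-fixed parallel cultures) as a total-protein cytotoxicity measure. Cells: primary human umbilical vein endothelium plus peripheral blood mononuclear cells, 24 h after chemical exposure; DMSO served as baseline.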

[9] = read-out: Interleukin-1 alpha (IL1a), IL1A (gene 3552); experiment: BSK_LPS_IL1a: BioMAP Diversity Plus: LPS Assay for Interleukin-1 alpha (IL1a) Biomarker Activity (AID 2283080); conditions: primary human HUVEC with PBMC; actives raise or lower the signal
Outline: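 ELISA read-out of IL-1 alpha from a human primary vascular co-culture (endothelium plus PBMC) under LPS, sampled 24 hours post-dosing. Activity was fitted in both directions relative to DMSO controls.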

[10] = read-out: Monocyte Chemoattractant Protein-1 (MCP1), CCL2 (gene 6347); experiment: BSK_LPS_MCP1: BioMAP Diversity Plus: LPS Assay for Monocyte Chemoattractant Protein-1 (MCP1) Biomarker Activity (AID 2283081); conditions: primary human HUVEC with PBMC; actives raise or lower the signal;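 as to AC50: secreted MCP-1 protein quantified by ELISA in culture supernatant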
Outline: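 Human endothelial–PBMC co-cultures were dosed with chemical, then LPS-driven MCP-1 levels were quantified by ELISA at 24 h. Activity in either direction was fitted versus DMSO negative control.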

[11] = BSK_LPS_PGE2: BioMAP Diversity Plus: LPS Assay for Prostaglandin E2 (PGE2) Biomarker Activity (AID 2283082); conditions: primary human HUVEC with PBMC; actives raise or lower the signal;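 as to AC50: secreted prostaglandin E2 measured by ELISA in LPS-stimulated co-culture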
Outline: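 Endpoint derived from bidirectional curve fitting versus DMSO of ELISA-measured PGE2 in LPS-stimulated human primary vascular co-culture (HUVEC with PBMC) harvested at 24 h.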

[12] = read-out: Macrophage colony-stimulating factor (MCSF), CSF1 (gene 1435); experiment: BSK_LPS_MCSF: BioMAP Diversity Plus: LPS Assay for Macrophage colony-stimulating factor (MCSF) Biomarker Activity (AID 2283083); conditions: primary human HUVEC with PBMC; actives raise or lower the signal
Outline: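 ELISA readout of M-CSF after 24 h compound exposure in a human endothelial/PBMC co-culture. Activity, in either direction, is fitted relative to DMSO vehicle.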

[13] = read-out: Tissue Factor, F3 (gene 2152); experiment: BSK_LPS_TissueFactor: BioMAP Diversity Plus: LPS Assay for Tissue Factor Biomarker Activity (AID 2283084); conditions: primary human HUVEC with PBMC; actives raise or lower the signal
Outline: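 ELISA signal for cell-surface Tissue Factor (CD142) was read 24 h after compound dosing of an LPS-stimulated human endothelial–PBMC primary co-culture. Gain or loss of signal was scored relative to DMSO.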

[14] = read-out: Tumor necrosis factor (Homo sapiens) (UniProt P01375); experiment: BSK_LPS_TNFa: BioMAP Diversity Plus: LPS Assay for Tumour Necrosis Factor alpha (TNFa) Biomarker Activity (AID 2283085); conditions: primary human HUVEC with PBMC; actives raise or lower the signal
Outline: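 Primary human vascular co-culture of HUVEC and PBMC; TNFa ELISA 24 h after treatment, analysed as increase or decrease relative to DMSO control.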

[15] = read-out: Vascular cell adhesion molecule 1 (VCAM1), VCAM1 (gene 7412); experiment: BSK_LPS_VCAM1: BioMAP Diversity Plus: LPS Assay for Vascular cell adhesion molecule 1 (VCAM1) Biomarker Activity (AID 2283086); conditions: primary human HUVEC with PBMC; actives raise or lower the signal
Outline: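 Primary human vascular co-culture (umbilical vein endothelium plus PBMC) stimulated with LPS received chemical; 24 h later VCAM-1 was read by ELISA. Overt cytotoxicity was assessed by sulforhodamine B staining of parallel cultures at the same time point.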

CD38, CD38 (gene 952) = experiment: BSK_SAg_CD38: BioMAP Diversity Plus: SAg Assay for CD38 Biomarker Activity (AID 2283087); conditions: primary human HUVEC with PBMC; actives raise or lower the signal
Outline: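 Fluorescence ELISA of cell-surface CD38 served as the read-out, with either increase or decrease fitted against DMSO controls. Cells were a human umbilical vein endothelium plus PBMC co-culture under SEB/TSST-1 stimulation, measured 24 h after dosing.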

CD40, CD40 (gene 958) [16] = experiment: BSK_SAg_CD40: BioMAP Diversity Plus: SAg Assay for CD40 Biomarker Activity (AID 2283088); conditions: primary human HUVEC with PBMC; actives raise or lower the signal
Outline: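 Compounds were dosed onto a human primary endothelial–PBMC co-culture, and after 24 h CD40 was quantified by ELISA using a fluorescence signal. Activity in either direction was fitted relative to DMSO.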

CD69, CD69 (gene 969) = experiment: BSK_SAg_CD69: BioMAP Diversity Plus: SAg Assay for CD69 Biomarker Activity (AID 2283089); conditions: primary human HUVEC with PBMC; actives raise or lower the signal;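 as to AC50: cell surface CD69 protein quantified by ELISA with fluorescence detection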
Outline: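 Primary human vascular co-culture (umbilical vein endothelium with peripheral blood mononuclear cells) exposed to test chemical for 24 h. CD69 levels quantified by fluorescence ELISA; DMSO served as negative control for bidirectional fitting.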

[17] = read-out: Monocyte Chemoattractant Protein-1 (MCP1), CCL2 (gene 6347); experiment: BSK_SAg_MCP1: BioMAP Diversity Plus: SAg Assay for Monocyte Chemoattractant Protein-1 (MCP1) Biomarker Activity (AID 2283090); conditions: primary human HUVEC with PBMC; actives raise or lower the signal
Outline: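 MCP-1 levels in the endothelial–PBMC SAg co-culture were quantified by ELISA at 24 h post-dosing; both increases and decreases versus DMSO scored. Cytotoxicity monitored by SRB total protein in parallel cultures.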

[18] = read-out: E-selectin (Homo sapiens) (UniProt P16581); experiment: BSK_SAg_Eselectin: BioMAP Diversity Plus: SAg Assay for Eselectin Biomarker Activity (AID 2283091); conditions: primary human HUVEC with PBMC; actives raise or lower the signal
Outline: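 Co-culture: HUVEC + PBMC. Dose compound; 24 h. ELISA for E-selectin. Bidirectional fit vs DMSO.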

Measured: AC50

E-selectin (Homo sapiens), sequence (P16581 whole entry, looked up): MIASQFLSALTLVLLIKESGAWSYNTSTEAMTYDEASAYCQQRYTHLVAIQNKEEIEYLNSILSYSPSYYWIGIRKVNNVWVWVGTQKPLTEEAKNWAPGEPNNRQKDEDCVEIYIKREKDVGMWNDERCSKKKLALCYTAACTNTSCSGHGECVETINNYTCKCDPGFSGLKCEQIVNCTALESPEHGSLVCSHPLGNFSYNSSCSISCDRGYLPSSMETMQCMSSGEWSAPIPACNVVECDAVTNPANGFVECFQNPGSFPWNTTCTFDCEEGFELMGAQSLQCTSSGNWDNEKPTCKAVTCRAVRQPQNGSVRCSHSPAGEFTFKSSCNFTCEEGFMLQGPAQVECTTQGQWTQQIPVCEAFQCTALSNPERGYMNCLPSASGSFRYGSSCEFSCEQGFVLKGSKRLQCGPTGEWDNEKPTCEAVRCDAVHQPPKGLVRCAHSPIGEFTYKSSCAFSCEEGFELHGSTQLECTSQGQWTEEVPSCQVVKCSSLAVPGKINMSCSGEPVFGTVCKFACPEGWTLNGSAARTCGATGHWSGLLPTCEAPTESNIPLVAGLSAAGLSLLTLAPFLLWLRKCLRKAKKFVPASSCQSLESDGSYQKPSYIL
Tumor necrosis factor (Homo sapiens), sequence (P01375 whole entry, looked up): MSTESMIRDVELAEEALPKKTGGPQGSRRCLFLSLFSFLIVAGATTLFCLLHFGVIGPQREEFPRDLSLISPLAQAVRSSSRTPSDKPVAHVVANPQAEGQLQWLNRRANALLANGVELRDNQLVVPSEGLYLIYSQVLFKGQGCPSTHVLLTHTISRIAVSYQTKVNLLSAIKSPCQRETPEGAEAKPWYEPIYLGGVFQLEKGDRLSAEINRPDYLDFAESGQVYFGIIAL

O=C(N[C@H]1CN2CCC1CC2)c1ccc2c(c1)OCCO2
active: [11] 2.86 µM
inactive: all other assays above

c1ccc(-c2cccc(-c3ccccc3)c2)cc1
active: [3] 8.97 µM | CD40, CD40 (gene 958) [5] 25.4 µM | [6] 29.7 µM | [7] 29.9 µM | [8] 23.9 µM | [9] 20 µM | [10] 29.5 µM | [11] 0.75 µM | [12] 30.2 µM | [13] 32.7 µM | [15] 27.3 µM | CD38, CD38 (gene 952) 30.5 µM | CD40, CD40 (gene 958) [16] 29.4 µM | CD69, CD69 (gene 969) 30.9 µM | [17] 32.5 µM | [18] 33.1 µM
inactive: [1] | [2] | [4] | [14]

C[C@]12CC[C@@H](O)C[C@@H]1CC[C@@H]1[C@@H]2CC[C@]2(C)C(=O)CC[C@@H]12
not listed: [13]
inactive: all other assays above

Clc1cccc(Cl)c1Cl
not listed: [3] | [13]
inactive: all other assays above

O=C(O)COc1cc(Cl)c(Cl)cc1Cl
not listed: [13]
inactive: all other assays above

Cc1ccc(OP(=O)(Oc2ccc(C)cc2C)Oc2ccc(C)cc2C)c(C)c1
inactive: [1] | [2] | [6] | [7] | [8] | [11] | [15] | CD38, CD38 (gene 952) | [18]
active: [3] 8.84 µM | [4] 20 µM | CD40, CD40 (gene 958) [5] 6.48 µM | [9] 5.81 µM | [10] 20 µM | [12] 10.7 µM | [14] 34.1 µM | CD40, CD40 (gene 958) [16] 20 µM | CD69, CD69 (gene 969) 20 µM | [17] 5.89 µM
